ELG1 DNA repair = ELG1-dependent DNA repair inhibition | Potency, µM (series often up to 46.1 µM), hits mostly inhibitors | 2.3% of 330,000 active | HEK293T ELG1-luciferase reporter, luminescence, 16 h; DNA damage induced by 5-fluorouridine; note: nearly all actives have a fitted effect of over 55% in size
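Step one: seed 2,000 cells per well. Step two: pin-transfer compound or DMSO alongside 5-fluorouridine. Step three: incubate 16 hr, 37 °C, 5% CO2. Step four: add ONE-Glo, wait 30 min, read luminescence.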
NPC1 promoter act = activates the NPC1 promoter. AID 485313. Potency, µM (highest dose often 9.22 µM), most hits filed as activators. 2.4% of 320,000 active. Huh7 NPC1 promoter luciferase reporter, 24 h; note: nearly all actives have a fitted effect of over 60% in size
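In 1536-well qHTS, Huh7 cells harboring an NPC1 promoter–luciferase construct received compound for 24 h; activation was quantified by luminescence following luciferase reagent addition.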
FLuc modulator = firefly luciferase modulation, counter-screen for miR-21 project; AID 588342; purified FLuc, Km substrates, luminescence inhibition; 6.9% of 360,000 active; Potency, µM (series often up to 57.5 µM), actives largely listed as inhibitors; note: nearly all actives have a fitted effect of over 55% in size
Target sequence (P08659 whole entry, looked up): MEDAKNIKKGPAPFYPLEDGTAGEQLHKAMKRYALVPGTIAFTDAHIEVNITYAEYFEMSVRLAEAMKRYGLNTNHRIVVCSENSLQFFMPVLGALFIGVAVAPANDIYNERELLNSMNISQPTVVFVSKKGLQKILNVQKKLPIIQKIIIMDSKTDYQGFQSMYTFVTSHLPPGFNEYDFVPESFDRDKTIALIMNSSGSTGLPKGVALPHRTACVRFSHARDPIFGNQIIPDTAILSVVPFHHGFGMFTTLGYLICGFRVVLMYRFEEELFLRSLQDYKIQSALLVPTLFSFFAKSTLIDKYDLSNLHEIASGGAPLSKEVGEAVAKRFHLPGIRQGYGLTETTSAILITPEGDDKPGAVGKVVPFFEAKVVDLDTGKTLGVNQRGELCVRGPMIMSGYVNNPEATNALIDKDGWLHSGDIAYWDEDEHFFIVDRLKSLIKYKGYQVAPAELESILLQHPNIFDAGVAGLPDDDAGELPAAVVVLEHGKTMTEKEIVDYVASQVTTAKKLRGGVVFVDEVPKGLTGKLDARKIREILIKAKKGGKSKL
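Purified P. pyralis luciferase (10nM final) with 10uM D-luciferin and 10uM ATP (Km levels) in 50mM Tris acetate pH 7.5, 10mM Mg acetate, 0.01% Tween-20, 0.05% BSA; qHTS 6-point titration, ~60 µM downward; luminescence read.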
Rab9 prom act = Rab9 promoter activation. 2.8% of 320,000 active. AID 485297. Potency, µM (series often up to 9.22 µM), usual class: activators. Huh7 Rab9 promoter-luciferase reporter, luminescence, 24 h; note: nearly all actives have a fitted effect of over 60% in size
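Steps: seed 1500 Huh7 Rab9-luc cells per well, rest 2 h at 37 °C; add compound in DMSO; incubate 24 h; add luciferase reagent, 10 min ambient; read luminescence.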
SMN2 splice up = SMN2 splice variant enhancement. HEK293 SMN2-luciferase splicing reporter, luminescence, 30-36 h. Potency, µM (highest dose often 46.1 µM), actives largely listed as activators. 2.8% of 210,000 active; note: nearly all actives have a fitted effect of over 55% in size
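HEK293 cells carry an SMN2 […]–luciferase reporter in which exon 7 inclusion puts luciferase in frame. Cells were plated 10-12 h before compound addition, then incubated 30-36 h at 37C. ONE-Glo luminescence was read; sodium butyrate at 4.5 mM final served as control.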
ELG1 genotoxic = inducers of genotoxicity in HEK293T ELG1-luciferase cells; HEK293T ELG1-luciferase reporter, luminescence, 16 h; Potency, µM (titrated, usually from 46 µM), most hits filed as activators; 1.3% of 330,000 active; AID 504466; note: nearly all actives have a fitted effect of over 60% in size
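Genotoxicity was scored as increased ELG1-luciferase reporter signal, measured by ONE-Glo luminescence (30 min, room temperature). Compound or vehicle exposure of the HEK293T reporter cells lasted 16 hr at 37°C.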
A number is an active result; – = inactive; ? = inconclusive; · = not tested or not shown; [ ] = remark or other dose. In the library only some 9.3% were active in any assay of this set; here they are far more common. Calls come from the whole dose curve; as a rule, active = well fitted curve in the direction sought with a large enough effect; inconclusive = small, poorly fitted or top-dose-only effect, or another doubt; inactive = no such curve, though single readings can be large; an effect the other way counts as inactive or inconclusive.

SMILES	ELG1 DNA repair	NPC1 promoter act	FLuc modulator	Rab9 prom act	SMN2 splice up	ELG1 genotoxic
Cc1cccc(NC(=O)COC(=O)CN2CCCCCC2=O)c1C	–	·	·	·	·	–
CN(C)C(=O)c1nc2ccccc2s1	?	–	?	–	–	–
CCCC(=O)n1nc(-c2ccc(Cl)cc2)nc1SC	?	–	?	–	?	?
Clc1c(CSc2nc3ccccc3o2)nc2ccccn12	?	1.58µM	1.9µM	2µM	14.1µM	2.59µM
COC(=O)CC1(C(=O)OC)Oc2ccc(Br)cc2C(=O)N1c1ccc(Br)cc1Cl (stereo unspecified)	23.1µM	–	–	–	·	–
CC(=O)Oc1cc(OC(C)=O)c2c(=O)c(-c3ccc4c(c3)OCCCO4)c(C)oc2c1	?	–	–	?	·	–
O=C(COc1ccccc1)Nc1ccc(Cl)cn1	?	–	19µM	?	·	?
COc1ccc(NC(=O)C2CCN(c3nnnn3-c3ccccc3)CC2)cc1	–	–	–	–	–	–
COCCCNC(=O)c1nn(C)c2c1CS(=O)(=O)c1ccccc1-2	·	·	–	·	·	·
Cc1cccc(Nc2nc(-c3ccc(F)c(C)c3)cs2)n1	?	3.2µM	6µM	4µM	·	–
Fc1ccc(OCCn2cnc(Cl)c2Cl)cc1	?	–	–	–	·	–
COc1cccc(OCc2cc(/C=N/Nc3ccc(C(=O)O)cc3)ccc2OC)c1	?	–	6.7µM	?	·	4.6µM
COC(=O)c1ccc(C(=O)Nc2ccc(F)cc2)cc1	?	2.51µM	12µM	?	·	–
CN(C)c1ccc(C(CNS(=O)(=O)c2ccccc2)N2CCc3ccccc32)cc1 (stereo unspecified)	·	·	–	·	·	·
Cc1ccc(C)c(NC(=O)CSc2nc3ccc(N4C(=O)c5ccccc5C4=O)cc3s2)c1	–	–	–	–	–[1.84 µM]	–
COc1ccc(-c2cnn3c(N)c(S(=O)(=O)C(C)(C)C)cnc23)cc1	–	–	?	–	–	–
Cc1ccc(C(=O)O/N=C(\N)c2ccc(Br)cc2)cc1	?	–	2.4µM	–	–	13µM
COc1ccc(CC(=O)NNc2ncnc3c2cnn3-c2ccccc2)cc1	–	–	–	–	–	–
COc1ccc(-c2cc(-c3ccccc3)c(C#N)c(S(C)=O)n2)cc1 (stereo unspecified)	–	–	–	–	–	–
Cc1ccc(NC(=O)Nc2cccn(Cc3c(F)cccc3Cl)c2=O)cc1	–	–	7.6µM	–	–	–
N/C(=N\OC(=O)Cc1ccc(Cl)cc1)c1ccccn1	?	–	9.53µM	–	–	16.4µM
CCOC(=O)C1CCN(C(=O)c2cc3cc4ccc(OC)cc4nc3o2)CC1	?	0.631µM	?	0.891µM	·	?
CNCc1ccccc1Sc1cc(O)ccc1O	–	–	9.5µM	–	–	–
CCn1c(-c2ccccn2)nc2cc(S(=O)(=O)N(C)C)ccc21	?	–	21.3µM	–	·	–
COc1ccc(-c2nn(-c3ccccc3C)cc2CNCCc2cnc[nH]2)cc1F	–	–	–	–	–	–
SMILES	ELG1 DNA repair	NPC1 promoter act	FLuc modulator	Rab9 prom act	SMN2 splice up	ELG1 genotoxic
Cc1ccc(C(=O)O/N=C(\c2ccccc2)c2cccnc2)cc1	–	–	17µM	–	–	–
c1ccc(Cc2nc(-c3ccccn3)no2)cc1	?	?	24µM	2.8µM	25µM	?
COc1ccc(-c2csc(Nc3ccccc3)n2)cc1	?	2.2µM	3µM	1µM	4µM	2.1µM
CCC(C)C(=O)Nc1nnc(SCC(=O)NC2CCCCC2)s1 (stereo unspecified)	–	–	–	–	·	–
CCCN(CCC)Cc1c(C(=O)N/N=C/c2ccco2)nnn1-c1nonc1N	–	–	–	–	·	–
CSc1nc2ccc(NC(=O)c3cc4ccccc4o3)cc2s1	?	1.6µM	1.1µM	2.5µM	·	?
CCOC(=O)c1cnc(-n2nc(C)cc2C)nc1Nc1ccc(N(C)C)cc1	15µM	–	–	–	–	–

Screening results (PubChem)
